Laboratory results from PubChem BioAssay AID430 (Sanford-Burnham Center for Chemical Genomics, 2006).
About 1,100 (1.7%) of roughly 63,000 compounds were called active. The sample holds actives, similar compounds and a random draw of the others, so the mix is not that of the screen. Entries with a potency or affinity are not part of this list. Values without a mark were called inactive. No stated cut-off is given here; in the data, active means cytotoxicity above about 50%; inactive means the rest.

Experiment: cytotoxicity in HPDE-C7 cells, cell-based, fluorescence, HTS (AID 430);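 further: cells exposed to compound for 48 hours before viability readout; 0% = vehicle and 100% = reference cytotoxic drug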
Settings: HPDE-C7 pancreatic duct cells viability, at 10 µM, hits give high values

Structure (SMILES)	cytotoxicity
COc1cccc(-c2nnc(NC(=O)c3ccc(S(=O)(=O)N(CC(C)C)CC(C)C)cc3)o2)c1	51.2% (active)
c1ccc(-c2cn3nc(-c4ccccc4)sc3n2)cc1	-10.8%
COc1ccc(CCNc2nnc(Sc3nnnn3-c3ccccc3)s2)cc1OC	53.9% (active)
N#CC1=C2SCN(Cc3ccccc3)CN2C(=O)CC1c1cccs1 (configuration not stated)	-17.2%
CCN(CC)CCCNC(=O)Cn1ncc2c(=O)oc3ccc(C)cc3c21	1.6%
Cc1nnc(Nc2ccc(C(=O)NCCO)cc2)c2ccccc12	8.6%
Cc1cc(C(=O)COC(=O)c2ccc3c(c2)OCO3)c(C)n1Cc1cccs1	-3.8%
CCOc1ccccc1NC(=O)Cn1nnc(C(=O)Nc2ccc(C)cc2)c1N	-0.5%
COCCn1c(SCC(=O)Nc2nnc(C)s2)nnc1-c1cc2ccccc2cc1O	7.4%
O=C(c1ccc(Cn2cc(Cl)cn2)cc1)N1CCN(c2ccccc2)CC1	12.3%
O=C(Cn1cnc2c(nnn2Cc2ccccc2F)c1=O)OCc1ccccc1	-18.4%
CCCCC(c1nnnn1CS(=O)(=O)c1ccc(C)cc1)N1CCN(c2ccccc2)CC1 (configuration not stated)	-30%
COc1cccc(C2=CC(c3cccc(OC)c3OC)n3nnnc3N2)c1 (configuration not stated)	71.4% (active)
Oc1ccc(-c2nc3cnccn3c2Nc2ccc3c(c2)OCCO3)cc1	3.8%
O=S(=O)(Nc1ccc2c(c1)OCCO2)c1ccc2oc3ccccc3c2c1	83.9% (active)
O=C(Nc1ccccc1)c1ccc(S(=O)(=O)NCc2ccco2)cc1	-0.2%
CCC(=O)N1CCc2cc(S(=O)(=O)NCCN3CCC(C)CC3)ccc21	-1.8%
O=C1OCCC1N1C(=O)c2ccccc2S1(=O)=O (configuration not stated)	-4.1%
CNC(=O)c1ccccc1NC(=O)c1c(O)c2c([nH]c1=O)CCCC2	0%
COc1cc(/C=N/n2nnnc2N)ccc1O	3.8%
Cn1c(C(=O)Nc2ccc3c(c2)OCO3)cc2c(=O)n(C)c3ccccc3c21	18%
CCCC(=O)N1CCN(c2ccc(NC(=O)c3cc4ccccc4o3)cc2)CC1	-13.7%
COc1ccc(N2CCN(C(=O)c3ccc(-n4nc(C)cc4C)cc3)CC2)cc1	-4.7%

Structure (SMILES)	cytotoxicity
CCCOCCOC(=O)C1=C(C)NC(=O)NC1c1cc(Cl)c(O)c(OC)c1 (configuration not stated)	-9.1%
CC(C)(C)Nc1cccccc1=O	-8%
CN1CCN(C2=C(Cl)C(=O)N(C3CCCCC3)C2=O)CC1	-8%
CCOC(=O)c1ccccc1NC(=O)COC	-3.8%
O=C(CN1C(=O)c2ccccc2S1(=O)=O)N1CCN(Cc2ccc3c(c2)OCO3)CC1	-4.2%
CCOC(=O)c1cc(C)n(CCc2ccccc2)c1C	-7.6%
COc1ccc(C(=O)Oc2cccnc2)cc1OC	-11.9%
CCC(=O)OC1=C2C(=Nc3c(c(=O)n(C)c(=O)n3C)C2c2ccccc2)c2ccccc21 (configuration not stated)	0.2%
O=C(NCCC1=CCCCC1)C1CC(=O)N(C2CCCCC2)C1 (configuration not stated)	1.5%
O=C(Nc1ccccc1C(=O)N1CCCC1)C1CCN(c2ncccn2)CC1	-9.4%
Cc1cccc(OCCn2c(=O)n(C)c3ccccc32)c1	-3.7%
Cc1ccc(OCCn2nc3ccccc3n2)c(C)c1	-1.3%
CCc1cc2c(N3CCCCC3)ncnc2s1	-21.8%
COc1ccc(-n2nc(C(=O)NCc3ccco3)c3c4ccccc4n(C)c3c2=O)cc1Cl	2.9%
CCOc1ccc(-c2ncncc2-c2ccc(OC)cc2)c(O)c1	-11.9%
CCn1c(SCC(=O)c2cc(OC)ccc2OC)nnc1-c1ccncc1	6.4%
O=C(O)CCC(=O)Nc1ccccc1C(=O)NC1CCCCC1	-16.8%
CC(=O)C1=C(C)OC(N)=C(C#N)C1c1ccncc1 (configuration not stated)	-7%
CCOC(=O)C1CCN(C(=O)CN(Cc2ccc(Cl)cc2)S(C)(=O)=O)CC1	-1%
Cc1cc(C)n2nc(SCC(=O)NCc3ccco3)nc2n1	-20.4%
O=C(c1ccco1)N1CCN(C(c2ccccc2)c2nnnn2Cc2cccs2)CC1 (configuration not stated)	7.3%
O=C(O)c1cccc(Cn2cc(Br)cn2)c1	-12.3%
Cn1nc(-c2ccc(N3CCCCC3)c(NC(=O)c3ccco3)c2)c2ccccc2c1=O	64.9% (active)

Structure (SMILES)	cytotoxicity
COc1ccc(N(C)C(=O)Nc2ccc3c(c2)nnn3C)cc1	-17.6%
CCOC(=O)Cc1csc(NC(=O)CSc2ncnc3c2cnn3-c2ccc(OC)cc2)n1	-6.9%
COc1ccc(CNC(=O)CSc2nnc(C)s2)cc1	-6.3%
CCC(C)C(NC(=O)C1CCC(C)CC1)C(=O)NC(C(=O)OC)C(C)C (configuration not stated)	-5.2%
O=C(Nc1ccc(N2CCOCC2)cc1)c1cnsn1	-19.9%
CC(C)c1nc(SCc2c(F)cccc2Cl)c2c(=O)n(C)c(=O)n(C)c2n1	77.1% (active)
N#Cc1c(NC(=O)c2cc(C3CC3)on2)sc2c1CCC2	65.1% (active)
CCOC(=O)c1cnc2c(C(=O)OC)cccc2c1NCCN1CCOCC1	-10.4%
COC(=O)c1ccc(Oc2cc(C)nc(NCc3ccccc3)n2)cc1	-4.2%
O=C(Cn1c(=O)n2ncnc2c2c3c(sc21)CCCC3)c1ccccc1	-18.5%
Cc1ccc(CN2CCN(C(=O)C3CCCO3)CC2)cc1 (configuration not stated)	-27.2%
CCc1ccc(-c2nc(CN3CCCC(C(=O)NCCc4ccc(OC)c(OC)c4)C3)c(C)o2)cc1 (configuration not stated)	7%
COC(=O)c1ccc2c(c1)N(Cc1nc(-c3ccc(Cl)cc3)oc1C)C(=O)C1CCCN21 (configuration not stated)	-1.4%
Cc1oc(C(=O)O)cc1CSc1nnc(-c2ccccc2)n1C	-2.3%
O=C(Nc1cc(C(F)(F)F)ccc1Cl)C1CCN(c2nnc(-n3cccc3)s2)CC1	-14.7%
Oc1c(/C=N/c2ncn[nH]2)ccc2ccccc12	54.2% (active)
Fc1cccc2sc(Nc3nnc(-c4ccccc4)o3)nc12	53.3% (active)
N=c1c2c(-c3ccccc3)c(-c3ccccc3)oc2ncn1CCN1CCOCC1	29.3%
CC(C)CCN1C(=O)CCC1(C)C(=O)NC1CCCCCC1 (configuration not stated)	-16.5%
S=C(N=Nc1ccccc1)NNc1ccccc1	58.8% (active)
CC(C)(C)n1nnnc1C(c1ccc(C#N)cc1)N1CCCC2(CCCCC2)C1 (configuration not stated)	2.3%
